Screens from PubChem.
A selection: hits, their analogues and other compounds. The true share with any hit is near 3.3%.
Sm TGR inh: S. mansoni TGR enzyme inhibition; Q962Y6; purified TGR, DTNB reduction, TNB absorbance 405 nm; Potency, µM (highest dose often 114 µM), inactives show at the top dose activity change, negative = inhibition, hits mostly inhibitors; actives 3% (n = 360,000); note: % is set by controls: 0 for no effect and ±100 for the full control effect; nearly all actives have a fitted effect of over 60% in size
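First, TGR (20 nM dispensed) and NADPH were mixed with compound. Second, a 15 min room-temperature incubation followed. Third, further NADPH and then DTNB were added to start the reaction. Finally, TNB absorbance was monitored kinetically.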
NS1 inh: influenza NS1 inhibition; AID 2326; actives 0.4% (n = 270,000); Potency, µM (top dose mostly 46.1 µM), without a hit: at the highest dose activity, positive = more growth; calls by dose curve; note: actives are rising curves; nearly all actives have a fitted effect of over 50% in size
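In this qHTS, NS1 from influenza A is expressed in budding yeast, where it slows growth. Cells are switched from glucose to 2% galactose medium (pH 6.0, -URA), treated with compound, and growth recovery is read at OD600.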
SARS PLpro yeast: inhibitors of SARS-CoV papain-like protease in yeast; S. cerevisiae expressing SARS-CoV PLpro, growth rescue; Potency, µM (titrated, usually from 32.9 µM), without a hit: at the highest dose activity, positive = growth rescue, actives largely listed as activators; actives 0.19% (n = 330,000); AID 485353; calls by dose curve; note: 0% is about no effect; nearly all actives have a fitted effect of over 55% in size
RE007 growth inh: less growth of the S. pombe RE007 Vpr strain. S. pombe RE007 Vpr strain, BacTiter-Glo ATP luminescence, 24 h. Potency, µM (series often up to 92.2 µM), without a hit: at the highest dose activity change, negative = less growth, usual class: inhibitors. actives 0.21% (n = 360,000). AID 651644; active = well fitted falling curve with a large enough effect; note: % is set by controls: 0 for no effect and ±100 for the full control effect; nearly all actives have a fitted effect of over 50% in size
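Fission yeast strain RE007, carrying one chromosomally integrated HIV-1 vpr copy, was seeded at OD 0.01 in PMG+AL medium with 23 nL pinned compound. After 24 h at 30 °C and 99% humidity, viability was read by BacTiter-Glo luminescence.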
LmPK inhibitor: blocks Leishmania mexicana pyruvate kinase activity | purified LmPK, Kinase-Glo ATP luminescence, 1 h | Potency, µM (highest dose often 57.5 µM), inactives show top-dose activity change, negative = inhibition, most hits filed as inhibitors | actives 0.37% (n = 290,000) | AID 1721; note: % is set by controls: 0 for no effect and ±100 for the full control effect
Target sequence (Q27686 whole entry, looked up): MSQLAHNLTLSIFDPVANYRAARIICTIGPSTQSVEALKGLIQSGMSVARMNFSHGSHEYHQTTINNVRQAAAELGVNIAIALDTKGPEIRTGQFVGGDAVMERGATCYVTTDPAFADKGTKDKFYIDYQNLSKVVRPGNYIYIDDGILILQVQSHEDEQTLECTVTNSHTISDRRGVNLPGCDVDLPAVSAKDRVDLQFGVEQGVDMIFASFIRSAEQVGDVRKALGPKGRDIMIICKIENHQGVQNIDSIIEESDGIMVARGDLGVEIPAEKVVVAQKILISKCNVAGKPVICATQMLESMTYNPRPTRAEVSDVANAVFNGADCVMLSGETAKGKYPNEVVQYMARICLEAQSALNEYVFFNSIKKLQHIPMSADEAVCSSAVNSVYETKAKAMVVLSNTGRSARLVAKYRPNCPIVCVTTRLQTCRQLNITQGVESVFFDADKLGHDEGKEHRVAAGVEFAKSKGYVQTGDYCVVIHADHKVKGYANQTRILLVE
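Purified LmPK (0.1 nM) with 0.5 mM PEP and 0.1 mM ADP in imidazole buffer pH 7.2 with MgCl2/KCl, 1 h at room temperature. ATP formed was read by luciferase luminescence and normalized to no-enzyme and uninhibited controls.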
TbPYK inhibitor: inhibitors of Trypanosoma brucei pyruvate kinase; Potency, µM (series often up to 76.8 µM), for the others: top-dose activity, negative = inhibition, hits mostly inhibitors; actives 0.12% (n = 410,000); AID 624173; TbPYK enzyme, Kinase-Glo Plus ATP luminescence, 45 min; note: % is set by controls: 0 for no effect and ±100 for the full control effect; nearly all actives have a fitted effect of over 50% in size
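Screened from lowest to highest concentration, compounds were pinned into TbPYK/substrate mixtures, and ADP (130 uM final) was added. Plates sat at room temperature for 45 min prior to Kinase-Glo Plus detection by luminescence.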
* hit, by the source's call; u = inconclusive; x = not tested or not shown; [ ] = remark or other dose. Unless noted, calls come from the whole dose curve; as a rule, active = well fitted curve in the direction sought with a large enough effect; inconclusive = small, poorly fitted or top-dose-only effect, or another doubt; inactive = no such curve, though single readings can be large; an effect the other way counts as inactive or inconclusive. Potency is the fitted concentration of half-maximal effect.

SMILES	Sm TGR inh	NS1 inh	SARS PLpro yeast	RE007 growth inh	LmPK inhibitor	TbPYK inhibitor
COc1ccc(NC(=O)C2CCCN2S(=O)(=O)c2ccc3c(c2)CCCC(=O)N3)cc1Cl (stereo not drawn)	8%	x	x	x	x	3%
O=C(CCl)N=c1sccn1Cc1ccccc1Cl	0%	-6%	-2%	23%	0%	-4%
C[N+](C)(C)CCOP(=O)(O)OP(=O)([O-])OCC1OC(n2ccc(N)nc2=O)[C@H](O)[C@@H]1O (stereo partly drawn)	x	x	x	x	x	1%
Cc1cc2oc(=O)cc(Cn3ncc(Cl)c(Cl)c3=O)c2cc1Cl	3.5µM*	-2%	2%	u	4%	-3%
CCC(Cc1ccccc1)NC(=O)/C=C/c1ccco1 (stereo not drawn)	10µM*	8%	-5%	2%	10%	u
CC(C)Sc1ncc(Cl)c(C(=O)Nc2ccc(S(=O)(=O)N(C)c3ccccc3)cc2)n1	-10%	x	x	x	x	1%
CCCN(CCC)C(=O)c1c[nH]c2ccc(S(=O)(=O)N(C)c3ccc(Cl)cc3)cc2c1=O	4%	x	x	x	x	3%[15.4 µM]
C=CCC(Nc1ccccc1)C12C=CC(O1)C(C(=O)OC)=C2C(=O)OC (stereo not drawn)	6.3µM*	-2%	-37%	-4%	2%	-14%
Cc1ccccc1N/C(=C(/C(Cl)=C(Cl)Cl)[N+](=O)[O-])n1nnc2ccccc21	14µM*	-8%	x	-7%	0%	0%
O=C1C(Nc2ccccc2)=C(N2CCCCC2)C(=O)c2ccccc21	8.9µM*	-3%	3%	u	-9%	-15%
O=c1c2sc3ccccc3c2n(Cc2cccc(C(F)(F)F)c2)c(=O)n1Cc1ccco1	-25%	x	x	x	x	-6%
O=C(CCl)N=c1sccn1Cc1cccc2ccccc12	25µM*	8%	-1%	11%	4%	4%
O=c1[nH]c2cc3c(cc2cc1CN(Cc1cccs1)Cc1nnnn1Cc1ccco1)OCCO3	11µM*	14%	12%	0%	16%	-2%
Cc1ccc(/C=C2\C(=O)NC(=O)N(CCc3ccc(F)cc3)C2=O)o1	11µM*	6%	-10%	2%	1%	-7%
CO/N=C(/C(=O)N[C@@H]1C(=O)N2C(C(=O)[O-])=C(C[n+]3ccn4ncccc43)CS[C@H]12)c1nsc(N)n1	x	x	x	x	x	-6%
COc1ccc(-c2cc(C(F)(F)F)n3nc(C(=O)NCc4ccco4)cc3n2)cc1	u	-10%	5%	-9%	4%	0%
Nc1ccc(S(=O)(=O)c2ccccc2)nc1	2%	3%	2%	x	3%	-19%
COc1cccc(/C=N/Nc2nn3cnnc3c3ccccc23)c1	-20%	15%	9%	-1%	25µM*	-9%
Cc1nn(C)c(C(=O)Nc2ccc3c(c2)OCO3)c1[N+](=O)[O-]	-5%	5%	-6%	-3%	-10%	-8%
Cc1ccc(CN(CC2CCCO2)C(=O)CN2C(=O)C(C(C)C)Oc3ccccc32)o1 (stereo not drawn)	35µM*	-11%	1%	-2%	6%	u
O=C(c1ccco1)N1CCN(C(=O)C(Cc2ccccc2)NS(=O)(=O)c2cccs2)CC1 (stereo not drawn)	25µM*	2%	3%	-4%	2%	u
COc1cccc(-c2nn(C)c3sc(C(=O)NCc4ccc(C)o4)cc23)c1	8.9µM*	-4%	-3%	-13%	-2%	-1%
Cc1noc(C)c1CSc1nnc(-c2cccnc2)n1C1CCCCC1C (stereo not drawn)	9%	-5%	-2%	9%	-12%	-24%
Cc1ccc(O)c(N=Nc2nccs2)c1	-13%	x	-8%	18µM*	x	-21%
CC(=O)O[C@@H]1[C@H]2[C@@H](C[C@@H](C)[C@@H]3C=CC(=O)[C@@]13C)OC(=O)[C@@H]2C	0%	5%	-1%	2%	-6%	-1%
CSc1sc(C(=O)NCC2CC2)cc1S(=O)(=O)C(C)C	1%	-2%	2%	-3%	0%	7%
